Source: article PMC4552634, “A New Set of Chemical Starting Points with Plasmodium falciparum Transmission-Blocking Potential for Antimalarial Drug Discovery” (PLoS ONE, 2015)
Among all 13,000 compounds or so, about 3,200 (25%) showed an effect of 50% or more. The list shows a part of the results.

Each molecule was assayed on P. falciparum stage V gametocytes. Details: 48 h, 5 µM; inhibitor.
Design: BacTiter-Glo ATP luminescence viability of purified stage V gametocytes in 384-well plates, per cent inhibition versus DMSO

| Structure (SMILES) | % Inhibition [%] |
| --- | --- |
| O=C(NCCCN1CCC(Cc2ccccc2)CC1)c1cc2c(Cl)nc3ccccc3c2s1 [TCMDC-125440] | -22.49 |
| O=C(NCc1cccc(F)c1)Nc1cccc(-c2ccc(-c3nc4ccc(F)cc4[nH]3)cc2)c1 [TCMDC-133293] | 6.951 |
| O=[N+]([O-])c1ccc(CNCCCCCCNCc2ccc([N+](=O)[O-])c3ccccc23)c2ccccc12 [TCMDC-137830] | 10.64 |
| CC(=O)c1cccc2cc(C(=O)NC3CCC(CCN4CCc5ccc(C#N)cc5C4)CC3)[nH]c12 (centres unmarked) [TCMDC-139192] | 14.52 |
| CC(C)CNCc1ccc(-c2ccccc2CNC2CCN(Cc3ccccc3)CC2)cc1 [TCMDC-140470] | 78.66 |
| CCCC1N=C(N)N=C(N)N1c1ccc(OC)cc1 (centres unmarked) [TCMDC-131295] | -30.41 |
| CCOCCCn1c(=N)c(C(=O)NCc2ccc(F)cc2)cc2c(=O)n3cccc(C)c3nc21 [TCMDC-125407] | 36.21 |
| Cc1ccc(C(=O)Nc2cccc([N+](=O)[O-])c2)cc1S(=O)(=O)N1CC(C)CC(C)C1 (centres unmarked) [TCMDC-123731] | 8.733 |
| CN1CCC(NCc2ccc(-c3ccc(C(F)(F)F)cc3)cc2)CC1 [TCMDC-141094] | -30.31 |
| O=C(Cc1c[nH]cn1)Nc1ccc(-c2ccc(-c3nc4cc(C(F)(F)F)ccc4[nH]3)s2)cc1 [TCMDC-136944] | -5.397 |
| Cc1cccc2[nH]c(-c3ccc(-c4cccc(CN5CCCC5CN)c4)cc3)nc12 (centres unmarked) [TCMDC-132993] | 21.61 |
| CNCCNCc1ccc(-c2ccc(-c3nc4ccc(C(F)(F)F)cc4[nH]3)s2)cc1 [TCMDC-132838] | 66.7 |
| COc1ccc(CNC2Cc3ccccc3C2)cc1-c1ccc(S(=O)(=O)NCCN2CCCC2)c(F)c1 [TCMDC-132266] | 84.74 |
| CC(C)CNCc1ccc(-c2cccc(CN(C(=O)CCC3CCCC3)C3CCN(Cc4ccccc4)CC3)c2)cc1 [TCMDC-140551] | 80.54 |
| CN1CCC(C(=O)Nc2ccc(-c3ccc(-c4nc5cc(C(F)(F)F)ccc5[nH]4)s3)cc2)CC1 [TCMDC-132183] | -1.127 |
| Cc1cc(-c2cccc3c(NC(=O)N4CCc5cc6nccc(N7CCN8CCC[C@H]8C7)c6cc54)cccc23)cc(C)n1 [TCMDC-139794] | -14.58 |
| COC(=O)Nc1ccc(-c2ccc(C(=O)NC3CCN(C[C@H](O)c4ccnc5ccc(OC)cc45)CC3)cc2)c(C)c1 [TCMDC-141170] | -22.09 |
| O=C(Nc1cccc(-c2ccc(-c3nc4ccc(F)cc4[nH]3)cc2)c1)c1ccncc1 [TCMDC-136961] | -22.91 |
| O=C(NCC1CCC1)c1cnc(Nc2cccc(Cl)c2)nc1N1CCC1 [TCMDC-135363] | 5.577 |
| c1cc(C2=N[C@H]3CCCC[C@@H]3N2)ccc1OCCCOc1ccc(C2=N[C@@H]3CCCC[C@H]3N2)cc1 [TCMDC-137803] | 109.5 |
